Screening data deposited in PubChem BioAssay by The Scripps Research Institute Molecular Screening Center.
Hits are enriched below; roughly 3.4% of the tested compounds scored in any of these assays.
ADAM17 inh: inhibitors of human ADAM17. recombinant ADAM17, EDANS/DABCYL FRET peptide cleavage. P78536. hit rate 0.83% among 370,000. inhibition, % at 6.95 µM. AID 720648;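 active means inhibition above the mean of compounds lying between control limits plus 3 SD, set per campaign, cut at about 8.5% in these data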;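 further: 0% = DMSO-only wells as the low control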
Target sequence (P78536 215-824 limits assumed): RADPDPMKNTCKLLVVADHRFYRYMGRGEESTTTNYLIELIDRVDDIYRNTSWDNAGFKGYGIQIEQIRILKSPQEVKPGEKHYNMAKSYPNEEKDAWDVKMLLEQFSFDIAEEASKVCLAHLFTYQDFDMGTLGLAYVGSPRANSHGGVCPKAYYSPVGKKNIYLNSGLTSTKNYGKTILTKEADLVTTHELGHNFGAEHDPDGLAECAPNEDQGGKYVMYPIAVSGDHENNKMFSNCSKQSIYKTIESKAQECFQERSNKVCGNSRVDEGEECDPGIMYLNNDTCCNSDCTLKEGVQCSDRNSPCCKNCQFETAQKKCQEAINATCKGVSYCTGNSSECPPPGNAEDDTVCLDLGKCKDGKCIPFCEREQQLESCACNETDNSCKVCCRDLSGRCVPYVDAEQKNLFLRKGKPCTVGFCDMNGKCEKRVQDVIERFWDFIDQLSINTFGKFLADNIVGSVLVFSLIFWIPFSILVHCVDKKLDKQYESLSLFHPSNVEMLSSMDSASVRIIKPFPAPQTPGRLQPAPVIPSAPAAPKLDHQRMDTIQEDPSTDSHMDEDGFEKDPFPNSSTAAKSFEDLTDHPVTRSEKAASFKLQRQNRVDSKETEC
PLCb3 inh: PLC-beta3 (human) inhibition, primary screen | inhibition, % at 12.2 µM | Purified PLC-beta3, fluorogenic substrate, fluorescence | hit rate 0.18% among 370,000 | Q01970; in the data active means inhibition above about 11%;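 further: 0% = median of compound wells on plate and 100% = full blocker control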
HGIII-sPLA2 inh: Inhibits HGIII-sPLA2 liposome hydrolysis, primary screen. Q9NZ20. QFRET BODIPY PC-A2 liposome hydrolysis, fluorescence. inhibition, % at 12.2 µM. hit rate 0.56% among 370,000. AID 743126;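 active means inhibition above mean plus 3 SD of compounds lying within the high and low control bounds, cut at about 19% in these data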;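 further: 0% = median of test compound wells and 100% = no enzyme DMSO wells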
PLCg1 inh: inhibitors of human phospholipase C gamma1. AID 720700. inhibition, % at 12.2 µM. purified PLC-gamma1, fluorogenic substrate, fluorescence. hit rate 0.84% among 370,000; in the data active means inhibition above about 9.5%
KLK7 zymogen act: activators of human kallikrein-7 zymogen | activation, % at 7 µM | hit rate 0.9% among 370,000 | purified proKLK7, EDANS-DABCYL substrate fluorescence; 100% is mature enzyme control, 0% vehicle | AID 652039;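 active means activation above the mean of all tested compounds plus 3 SD, computed per campaign excluding outliers beyond control limits, cut at about 13% in these data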
ADAM10 inh: inhibitors of human ADAM10. recombinant ADAM10, EDANS/DABCYL FRET peptide cleavage, 3 h. inhibition, % at 7 µM. hit rate 0.62% among 370,000. AID 720582;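 active means inhibition above a per-campaign cutoff equal to the mean of compounds falling between control-based bounds plus 3 SD, cut at about 20% in these data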;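 further: 0% = DMSO wells while the 100% control is not disclosed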
ADAM10 confirm: human ADAM10 inhibition, confirmation | shares compounds with ADAM10 inh | ADAM10 QFRET peptide cleavage, EDANS fluorescence | inhibition, % at 6.95 µM | hit rate 1% among 2,100 | AID 743208;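 active means inhibition above about 20% chosen separately for each screening run, limit read from the data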;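 further: 0% = DMSO wells and 100% = marimastat wells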
ADAM17 counter: inhibits human ADAM17 in ADAM10 exosite counter-screen; shares compounds with ADAM10 inh; ADAM17 QFRET peptide cleavage, EDANS fluorescence; inhibition, % at 6.95 µM; hit rate 0.5% among 2,100; AID 743214;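 active means mean triplicate inhibition above the solvent-only control wells' mean plus 3 SD, cut at about 12% in these data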;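 further: 0% = DMSO wells and 100% = marimastat wells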
* marks the source's active call; other numbers are inactive results; nt = no result given.

SMILES	ADAM17 inh	PLCb3 inh	HGIII-sPLA2 inh	PLCg1 inh	KLK7 zymogen act	ADAM10 inh	ADAM10 confirm	ADAM17 counter
CCC(=O)N(c1nnc(SCC(=O)NN2C(=O)NC3(CCC(C)CC3)C2=O)s1)C1CC1 (stereo not drawn)	-3.4	-8.5	17.0	-2.3	-0.8	-17.9	nt	nt
CC1CCN(C(=O)c2[nH]cnc2C(=O)N[C@@H](Cc2ccccc2)C(=O)OC(C)(C)C)CC1	-2.1	1.6	-14.4	0.8	0.7	4.2	nt	nt
COc1ccc(CNC(=O)C(c2ccc(C)cc2)N(Cc2cccs2)C(=O)c2ccc3c(c2)OCCO3)cc1 (stereo not drawn)	5.3	-0.3	-0.7	0.3	0.0	26.1*	5.6	1.3
CCOC(=O)[C@@H]1[C@H]2COc3ccc(Br)cc3[C@H]2N2C(=O)N(c3cccc(F)c3)C(=O)[C@]12C	5.1	1.3	-6.0	2.6	0.7	20.0*	4.2	1.2
O=[N+]([O-])c1cccc(C2NCC(c3ccccc3Cl)c3c2[nH]c2ccccc32)c1 (stereo not drawn)	5.4	-5.8	-2.8	-0.1	0.3	21.3*	5.5	3.0
Cc1nc([N+](=O)[O-])cn1CC(Cl)Cn1cc([N+](=O)[O-])nc1C	1.2	3.7	2.4	4.6	0.0	1.1	nt	nt
CC(C)(C)OC(=O)CNC(=O)c1[nH]cnc1C(=O)N[C@@H](CCCCNC(=O)OC(C)(C)C)C(=O)OC(C)(C)C	1.2	-2.6	-13.4	-4.3	0.9	22.8*	0.1	0.2
CCc1ccc(N=Nc2ccc(O)c3[nH]cnc23)cc1	6.8	-10.9	-52.5	-5.5	0.6	23.5*	1.8	0.8
COc1ccc(-c2c(C)oc3c(CN4CCCC(C)C4)c(O)ccc3c2=O)cc1OC (stereo not drawn)	-164.6	-332.3	1.4	-265.1	7.4	-426.1	nt	nt
COc1ccc(-c2noc(-c3ccccc3C(=O)Nc3cccc(OC)c3)n2)cc1	6.8	-2.9	-37.1	2.3	0.5	25.0*	2.9	0.7
Cc1ccc(NCCC(=O)c2cccs2)cc1	-0.9	1.2	4.1	-0.7	-0.5	4.4	nt	nt
CC(C)C(=O)N(c1ccc2oc(=O)sc2c1)S(=O)(=O)c1cccs1	2.7	2.9	-23.1	4.6	-0.6	22.4*	5.0	0.2
Cc1cccc(NC(=O)COC(=O)C2COc3ccccc3O2)c1C (stereo not drawn)	-4.3	-1.1	4.5	3.2	-0.5	-19.1	nt	nt
CCCCCCCOc1ccc(C2(C)NC(=O)NC2=O)cc1 (stereo not drawn)	5.3	-2.9	-14.3	4.3	-0.5	21.0*	0.4	0.6
CCc1ccc([C@H]2[C@@H]3C(=O)C[C@@H]4C(=O)N(CC)C(=O)[C@@H]4[C@@H]3CN2S(=O)(=O)c2ccc(C)cc2)cc1	0.3	-0.5	-28.7	0.2	-0.5	3.8	nt	nt
CN(c1ccc(OCC(=O)OCC(=O)Nc2ccc(F)cc2)cc1)S(=O)(=O)c1ccc(Cl)cc1	1.5	-5.2	-20.1	-0.3	-0.1	20.3*	5.9	1.6
CCc1ccc([C@H]2[C@@H]3C(=O)C[C@@H]4C(=O)N(Cc5ccccc5)C(=O)[C@@H]4[C@@H]3CN2S(=O)(=O)c2ccc(C)cc2)cc1	3.9	1.2	-31.1	0.4	-0.5	23.1*	6.4	2.5
CCc1nnc(NC(=O)CS(=O)(=O)Cc2ccccc2)s1	-2.1	-2.8	0.7	2.9	-0.6	0.6	nt	nt
O=[N+]([O-])c1cc(CN2CCN(c3ccccc3)CC2)c(O)c2ncccc12	6.2	2.8	9.0	3.8	0.0	20.4*	5.8	0.9
Cc1ccc(Cn2nnc3c(=O)[nH]c(C4CCN(S(=O)(=O)c5ccc(S(=O)(=O)NC6CC6)cc5)CC4)nc32)cc1	5.0	-3.7	-69.4	2.1	0.4	19.8*	3.0	1.0
COc1ccc(OC)c(NC(=O)CCCN2C(=S)NC(C)(C)CC2C)c1 (stereo not drawn)	-1.8	0.1	17.7	0.9	0.4	-0.6	nt	nt
COC(=O)CN1C(=S)N(c2ccc(Cl)cc2)C(=O)C1CC(=O)Nc1ccc(F)cc1 (stereo not drawn)	5.5	7.8	-35.5	6.7	-0.1	33.6*	0.5	-0.1
CC(C)C(=O)OCC(=O)Nc1ccc(N=Nc2ccccc2)cc1	7.0	5.8	-7.2	6.1	-0.2	24.6*	-0.2	1.0
CCOC(=O)[C@@H]1CSCCS(=O)(=O)N1C(=O)[C@H](C)NC(=O)OC(C)(C)C	0.0	0.2	1.2	0.6	-0.1	8.9	nt	nt
CCOC(=O)C1CCN(C(=O)Cn2cc(C(=O)c3ccco3)c3ccccc32)CC1	-4.2	1.6	4.1	-2.9	-0.2	63.9*	4.5	2.4
SMILES	ADAM17 inh	PLCb3 inh	HGIII-sPLA2 inh	PLCg1 inh	KLK7 zymogen act	ADAM10 inh	ADAM10 confirm	ADAM17 counter
CCCNC(=O)C(Cc1cccc(OC)c1)NC(=O)c1ccc(C(C)(C)C)cc1 (stereo not drawn)	0.8	2.4	6.3	7.2	-0.4	82.6*	0.2	0.1
O=C(Nc1cc(C(F)(F)F)ccc1N1CCOCC1)c1ccccc1	-3.4	-0.1	-2.8	3.3	0.1	5.4	nt	nt
Cc1cccc(NC(=O)c2nc[nH]c2C(=O)N[C@@H](CCCCNC(=O)OC(C)(C)C)C(=O)OC(C)(C)C)c1	12.3*	3.3	-21.7	2.2	-1.5	32.6*	11.4	3.3
COC(=O)c1cccc2c([N+](=O)[O-])c(NC(C)=O)cc(C(=O)OC)c12	-1.8	-4.5	0.8	-1.6	-0.2	1.6	nt	nt
Oc1c(N=NC(=S)Nc2ccccc2F)c2ccccc2n1Cc1ccccc1	4.9	3.6	0.2	8.8	-0.2	9.3	nt	nt
N#CC1(NC(=O)COC(=O)c2cccc(-n3cnnn3)c2)CCCCC1	-5.3	-3.2	6.6	-0.3	0.1	-7.2	nt	nt
COc1cc(CN2C(=O)C(C)ON=C2c2ccccc2F)cc(OC)c1 (stereo not drawn)	0.2	-0.2	2.1	1.6	0.4	2.7	nt	nt
Clc1cccc(CON/C=N/c2ncnc3sccc23)c1	6.4	7.3	1.6	8.5	-0.5	21.2*	2.2	0.7
CCOC(=O)C1CCCN(C(=O)CCCn2c(=O)c3cccn3c3cccnc32)C1 (stereo not drawn)	-7.4	0.8	2.3	-0.9	1.2	-12.8	nt	nt
COc1cc2c(C(=O)N3CCOCC3)c(CSc3ccccc3)n(C)c2cc1Br	5.7	3.0	-14.5	-0.1	0.2	12.5	nt	nt
